Test results from PubChem BioAssay AID1159580 (chemical genetic matrix, 2015).
Screen size: about 5,500 compounds; about 2,000 (36%) were called active. Not shown: some 18% with an inconclusive outcome. Cut-off read from the data, not from the text of the source: active = normalized growth mostly below about 0.91 (no sharp cut-off); inconclusive = no clear call, values can overlap the other calls; inactive = mostly above about 0.92. The list shows a part of the results.

Experiment: chemical genetic growth profiling, strain panel (AID 1159580);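 note: tested at 20 µM; growth read once vehicle control cultures reached saturation at 30 °C; 1 = growth at the plate median or of vehicle wells; lower values mean less growth of the strain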
Conditions: growth OD

Measured: normalized growth

Cn1c(=O)[nH]c2nc[nH]c2c1=O
inactive: S. cerevisiae deletion strains, locus YAL021C, strain ccr4, stronger effect = lower value 0.98 | S. cerevisiae deletion strains, locus YAL026C, strain drs2, stronger effect = lower value 1.01 | S. cerevisiae deletion strains, locus YAL030W, strain snc1, stronger effect = lower value 1 | S. cerevisiae deletion strains, locus YBL061C, strain skt5, stronger effect = lower value 0.992 | S. cerevisiae deletion strains, locus YBR009C, strain hhf1, stronger effect = lower value 0.992 | S. cerevisiae deletion strains, locus YBR021W, strain FUR4, stronger effect = lower value 1.01 | S. cerevisiae deletion strains, locus YBR023C, strain chs3, stronger effect = lower value 0.993 | S. cerevisiae deletion strains, locus YBR171W, strain sec66, stronger effect = lower value 0.972 | S. cerevisiae deletion strains, locus YBR229C, strain ROT2, stronger effect = lower value 0.995 | S. cerevisiae deletion strains, locus YBR231C, strain swc5, stronger effect = lower value 0.989 | S. cerevisiae deletion strains, locus YBR279W, strain paf1, stronger effect = lower value 1 | S. cerevisiae deletion strains, locus YCL011C, strain gbp2, stronger effect = lower value 0.996 | S. cerevisiae deletion strains, locus YCL016C, strain dcc1, stronger effect = lower value 0.994 | S. cerevisiae deletion strains, locus YCL029C, strain bik1, stronger effect = lower value 0.992 | S. cerevisiae deletion strains, locus YCL061C, strain MRC1, stronger effect = lower value 0.999 | S. cerevisiae deletion strains, locus YCL069W, strain vba3, stronger effect = lower value 0.993 | S. cerevisiae deletion strains, locus YCR088W, strain abp1, stronger effect = lower value 1.01 | S. cerevisiae deletion strains, locus YDL005C, strain med2, stronger effect = lower value 0.993 | S. cerevisiae deletion strains, locus YDL035C, strain GPR1, stronger effect = lower value 1.01 | S. cerevisiae deletion strains, locus YDL040C, strain nat1, stronger effect = lower value 0.987 | S. cerevisiae deletion strains, locus YDL074C, strain BRE1, stronger effect = lower value 1.04 | S. cerevisiae deletion strains, locus YDL101C, strain DUN1, stronger effect = lower value 1.01 | S. cerevisiae deletion strains, locus YDL134C, strain PPH21, stronger effect = lower value 1 | S. cerevisiae deletion strains, locus YDL185W, strain tfp1, stronger effect = lower value 1.01 | S. cerevisiae deletion strains, locus YDL192W, strain arf1, stronger effect = lower value 0.985 | S. cerevisiae deletion strains, locus YDR001C, strain nth1, stronger effect = lower value 1 | S. cerevisiae deletion strains, locus YDR069C, strain doa4, stronger effect = lower value 1 | S. cerevisiae deletion strains, locus YDR101C, strain arx1, stronger effect = lower value 0.995 | S. cerevisiae deletion strains, locus YDR137W, strain rgp1, stronger effect = lower value 0.976 | S. cerevisiae deletion strains, locus YDR159W, strain sac3, stronger effect = lower value 1.01 | S. cerevisiae deletion strains, locus YDR162C, strain NBP2, stronger effect = lower value 1.03 | S. cerevisiae deletion strains, locus YDR195W, strain ref2 0.966 | S. cerevisiae deletion strains, locus YDR297W, strain sur2, stronger effect = lower value 1 | S. cerevisiae deletion strains, locus YDR318W, strain mcm21, stronger effect = lower value 0.994 | S. cerevisiae deletion strains, locus YDR334W, strain swr1, stronger effect = lower value 0.998 | S. cerevisiae deletion strains, locus YDR335W, strain msn5, stronger effect = lower value 0.987 | S. cerevisiae deletion strains, locus YDR388W, stronger effect = lower value 0.994 | S. cerevisiae deletion strains, locus YDR392W, strain spt3, stronger effect = lower value 0.972 | S. cerevisiae deletion strains, locus YDR502C, strain sam2, stronger effect = lower value 0.997 | S. cerevisiae deletion strains, locus YEL003W, strain gim4, stronger effect = lower value 1.01 | S. cerevisiae deletion strains, locus YEL037C, strain rad23, stronger effect = lower value 0.992 | S. cerevisiae deletion strains, locus YEL061C, strain CIN8 (second series), stronger effect = lower value 0.995 | S. cerevisiae deletion strains, locus YEL061C, strain CIN8, stronger effect = lower value 1 | S. cerevisiae deletion strains, locus YER015W, strain faa2, stronger effect = lower value 1.01 | S. cerevisiae deletion strains, locus YER016W, strain bim1, stronger effect = lower value 0.993 | S. cerevisiae deletion strains, locus YER110C, stronger effect = lower value 1 | S. cerevisiae deletion strains, locus YER111C, strain swi4, stronger effect = lower value 0.99 | S. cerevisiae deletion strains, locus YER155C, strain BEM2 (second series), stronger effect = lower value 0.992 | S. cerevisiae deletion strains, locus YER155C, strain BEM2, stronger effect = lower value 1.01 | S. cerevisiae deletion strains, locus YER167W, strain BCK2, stronger effect = lower value 0.997 | S. cerevisiae deletion strains, locus YFR010W, strain ubp6, stronger effect = lower value 1.01 | S. cerevisiae deletion strains, locus YGL078C, strain dbp3, stronger effect = lower value 1.01 | S. cerevisiae deletion strains, locus YGL086W, strain mad1, stronger effect = lower value 1.01 | S. cerevisiae deletion strains, locus YGL167C, strain pmr1, stronger effect = lower value 1 | S. cerevisiae deletion strains, locus YGL173C, strain kem1, stronger effect = lower value 1.02 | S. cerevisiae deletion strains, locus YGL227W, strain vid30, stronger effect = lower value 1 | S. cerevisiae deletion strains, locus YGL240W, strain doc1, stronger effect = lower value 1.01 | S. cerevisiae deletion strains, locus YGL248W, strain PDE1, stronger effect = lower value 0.996 | S. cerevisiae deletion strains, locus YGL253W, strain hxk2, stronger effect = lower value 1 | S. cerevisiae deletion strains, locus YGR078C, strain PAC10, stronger effect = lower value 1.01 | S. cerevisiae deletion strains, locus YGR135W, strain pre9, stronger effect = lower value 1.01 | S. cerevisiae deletion strains, locus YGR252W, strain gcn5, stronger effect = lower value 1.01 | S. cerevisiae deletion strains, locus YHR013C, strain ard1, stronger effect = lower value 0.989 | S. cerevisiae deletion strains, locus YHR027C, strain rpn1, stronger effect = lower value 1.02 | S. cerevisiae deletion strains, locus YHR030C, strain SLT2, stronger effect = lower value 1.02 | S. cerevisiae deletion strains, locus YHR079C, strain IRE1 (second series), stronger effect = lower value 1 | S. cerevisiae deletion strains, locus YHR094C, strain hxt1, stronger effect = lower value 0.993 | S. cerevisiae deletion strains, locus YHR129C, strain ARP1, stronger effect = lower value 1 | S. cerevisiae deletion strains, locus YHR142W, strain chs7, stronger effect = lower value 0.997 | S. cerevisiae deletion strains, locus YHR200W, strain rpn10, stronger effect = lower value 0.983 | S. cerevisiae deletion strains, locus YIL066C, strain RNR3, stronger effect = lower value 1.01 | S. cerevisiae deletion strains, locus YIL073C, strain SPO22, stronger effect = lower value 1.03 | S. cerevisiae deletion strains, locus YIL125W, strain kgd1, stronger effect = lower value 1 | S. cerevisiae deletion strains, locus YIR030C, strain dcg1, stronger effect = lower value 0.995 | S. cerevisiae deletion strains, locus YJL092W, strain hpr5, stronger effect = lower value 1 | S. cerevisiae deletion strains, locus YJL095W, strain BCK1 (second series), stronger effect = lower value 0.997 | S. cerevisiae deletion strains, locus YJL095W, strain BCK1, stronger effect = lower value 1.03 | S. cerevisiae deletion strains, locus YJL115W, strain asf1, stronger effect = lower value 1.01 | S. cerevisiae deletion strains, locus YJL129C, strain trk1, stronger effect = lower value 1.01 | S. cerevisiae deletion strains, locus YJL134W, strain LCB3, stronger effect = lower value 1.01 | S. cerevisiae deletion strains, locus YJL154C, strain vps35, stronger effect = lower value 0.997 | S. cerevisiae deletion strains, locus YJL164C, strain tpk1, stronger effect = lower value 0.981 | S. cerevisiae deletion strains, locus YJL166W, strain qcr8, stronger effect = lower value 0.995 | S. cerevisiae deletion strains, locus YJL168C, strain set2, stronger effect = lower value 0.994 | S. cerevisiae deletion strains, locus YJL187C, strain SWE1 (second series), stronger effect = lower value 1.01 | S. cerevisiae deletion strains, locus YJL187C, strain SWE1, stronger effect = lower value 1 | S. cerevisiae deletion strains, locus YJR043C, strain POL32, stronger effect = lower value 1.03 | S. cerevisiae deletion strains, locus YJR075W, strain HOC1, stronger effect = lower value 1.01 | S. cerevisiae deletion strains, locus YKL068W, stronger effect = lower value 1 | S. cerevisiae deletion strains, locus YKL085W, strain MDH1 (second series), stronger effect = lower value 1.02 | S. cerevisiae deletion strains, locus YKL085W, strain MDH1, stronger effect = lower value 1.02 | S. cerevisiae deletion strains, locus YKL160W, strain elf1, stronger effect = lower value 0.978 | S. cerevisiae deletion strains, locus YKL190W, strain CNB1, stronger effect = lower value 1.02 | S. cerevisiae deletion strains, locus YKR001C, strain vps1, stronger effect = lower value 1.01 | S. cerevisiae deletion strains, locus YKR026C, strain gcn3, stronger effect = lower value 0.999 | S. cerevisiae deletion strains, locus YKR091W, strain srl3, stronger effect = lower value 0.997 | S. cerevisiae deletion strains, locus YLL001W, strain dnm1, stronger effect = lower value 0.977 | S. cerevisiae deletion strains, locus YLL026W, stronger effect = lower value 1 | S. cerevisiae deletion strains, locus YLL041C, strain sdh2, stronger effect = lower value 0.999 | S. cerevisiae deletion strains, locus YLR027C, strain aat2, stronger effect = lower value 0.991 | S. cerevisiae deletion strains, locus YLR039C, strain RIC1, stronger effect = lower value 1.03 | S. cerevisiae deletion strains, locus YLR058C, strain SHM2, stronger effect = lower value 1.01 | S. cerevisiae deletion strains, locus YLR102C, strain apc9, stronger effect = lower value 1.01 | S. cerevisiae deletion strains, locus YLR221C, strain rsa3, stronger effect = lower value 1.01 | S. cerevisiae deletion strains, locus YLR258W, strain gsy2, stronger effect = lower value 1.01 | S. cerevisiae deletion strains, locus YLR262C, strain YPT6 (second series), stronger effect = lower value 0.979 | S. cerevisiae deletion strains, locus YLR262C, strain YPT6, stronger effect = lower value 1.04 | S. cerevisiae deletion strains, locus YLR268W, strain sec22, stronger effect = lower value 1.01 | S. cerevisiae deletion strains, locus YLR320W, strain mms22, stronger effect = lower value 1 | S. cerevisiae deletion strains, locus YLR330W, strain CHS5, stronger effect = lower value 1 | S. cerevisiae deletion strains, locus YLR342W, strain FKS1 (second series), stronger effect = lower value 1.01 | S. cerevisiae deletion strains, locus YLR342W, strain FKS1, stronger effect = lower value 1 | S. cerevisiae deletion strains, locus YLR357W, strain rsc2, stronger effect = lower value 0.977 | S. cerevisiae deletion strains, locus YLR370C, strain arc18, stronger effect = lower value 0.999 | S. cerevisiae deletion strains, locus YLR371W, strain rom2, stronger effect = lower value 1 | S. cerevisiae deletion strains, locus YLR384C, strain iki3, stronger effect = lower value 1 | S. cerevisiae deletion strains, locus YLR418C, strain cdc73, stronger effect = lower value 1.01 | S. cerevisiae deletion strains, locus YML016C, strain PPZ1, stronger effect = lower value 1 | S. cerevisiae deletion strains, locus YML032C, strain rad52, stronger effect = lower value 0.991 | S. cerevisiae deletion strains, locus YML120C, strain ndi1, stronger effect = lower value 1 | S. cerevisiae deletion strains, locus YML124C, strain tub3, stronger effect = lower value 0.996 | S. cerevisiae deletion strains, locus YMR058W, strain fet3, stronger effect = lower value 1.01 | S. cerevisiae deletion strains, locus YMR078C, strain ctf18, stronger effect = lower value 0.996 | S. cerevisiae deletion strains, locus YMR125W, strain sto1, stronger effect = lower value 0.998 | S. cerevisiae deletion strains, locus YMR129W, stronger effect = lower value 1 | S. cerevisiae deletion strains, locus YMR205C, strain PFK2, stronger effect = lower value 0.998 | S. cerevisiae deletion strains, locus YMR223W, strain ubp8, stronger effect = lower value 0.991 | S. cerevisiae deletion strains, locus YMR231W, strain pep5, stronger effect = lower value 0.967 | S. cerevisiae deletion strains, locus YMR307W, strain GAS1, stronger effect = lower value 1.05 | S. cerevisiae deletion strains, locus YNL067W, strain RPL9B, stronger effect = lower value 1.02 | S. cerevisiae deletion strains, locus YNL071W, strain lat1, stronger effect = lower value 1 | S. cerevisiae deletion strains, locus YNL153C, strain GIM3, stronger effect = lower value 0.998 | S. cerevisiae deletion strains, locus YNL209W, strain ssb2, stronger effect = lower value 0.998 | S. cerevisiae deletion strains, locus YNL233W, strain BNI4, stronger effect = lower value 1.01 | S. cerevisiae deletion strains, locus YNL248C, strain rpa49, stronger effect = lower value 1.01 | S. cerevisiae deletion strains, locus YNL250W, strain rad50, stronger effect = lower value 0.994 | S. cerevisiae deletion strains, locus YNL271C, strain bni1, stronger effect = lower value 1 | S. cerevisiae deletion strains, locus YNL298W, strain CLA4, stronger effect = lower value 0.999 | S. cerevisiae deletion strains, locus YNL307C, strain MCK1, stronger effect = lower value 1 | S. cerevisiae deletion strains, locus YNL322C, strain KRE1 (second series), stronger effect = lower value 1.01 | S. cerevisiae deletion strains, locus YNL322C, strain KRE1, stronger effect = lower value 1.01 | S. cerevisiae deletion strains, locus YNR049C, strain mso1, stronger effect = lower value 1.02 | S. cerevisiae deletion strains, locus YNR052C, strain pop2, stronger effect = lower value 0.996 | S. cerevisiae deletion strains, locus YOL012C, strain htz1 0.704 | S. cerevisiae deletion strains, locus YOL147C, strain pex11, stronger effect = lower value 1.01 | S. cerevisiae deletion strains, locus YOR001W, strain rrp6, stronger effect = lower value 1.02 | S. cerevisiae deletion strains, locus YOR061W, strain CKA2, stronger effect = lower value 1.01 | S. cerevisiae deletion strains, locus YOR069W, strain VPS5, stronger effect = lower value 1.01 | S. cerevisiae deletion strains, locus YOR070C, strain gyp1, stronger effect = lower value 1 | S. cerevisiae deletion strains, locus YOR080W, strain dia2, stronger effect = lower value 1.01 | S. cerevisiae deletion strains, locus YOR083W, strain WHI5, stronger effect = lower value 0.975 | S. cerevisiae deletion strains, locus YOR106W, strain vam3, stronger effect = lower value 1 | S. cerevisiae deletion strains, locus YOR136W, strain idh2, stronger effect = lower value 0.998 | S. cerevisiae deletion strains, locus YOR144C, strain elg1, stronger effect = lower value 0.996 | S. cerevisiae deletion strains, locus YOR184W, strain ser1, stronger effect = lower value 1.02 | S. cerevisiae deletion strains, locus YOR265W, strain rbl2, stronger effect = lower value 0.994 | S. cerevisiae deletion strains, locus YOR270C, strain vph1, stronger effect = lower value 1 | S. cerevisiae deletion strains, locus YOR290C, strain snf2, stronger effect = lower value 0.961 | S. cerevisiae deletion strains, locus YOR316C, strain cot1, stronger effect = lower value 0.992 | S. cerevisiae deletion strains, locus YPL051W, strain arl3, stronger effect = lower value 0.97 | S. cerevisiae deletion strains, locus YPL078C, strain atp4, stronger effect = lower value 0.97 | S. cerevisiae deletion strains, locus YPL106C, strain sse1, stronger effect = lower value 0.994 | S. cerevisiae deletion strains, locus YPL240C, strain hsp82, stronger effect = lower value 0.999 | S. cerevisiae deletion strains, locus YPL241C, strain CIN2, stronger effect = lower value 1.01 | S. cerevisiae deletion strains, locus YPR119W, strain clb2, stronger effect = lower value 0.995 | S. cerevisiae deletion strains, locus YPR141C, strain kar3, stronger effect = lower value 0.997 | S. cerevisiae deletion strains, locus YPR163C, strain tif3, stronger effect = lower value 0.988 | S. cerevisiae deletion strains, locus YPR167C, strain met16, stronger effect = lower value 0.997 | S. cerevisiae deletion strains, strain wtn01, stronger effect = lower value 1.02 | S. cerevisiae strains, strain wild type, stronger effect = lower value 1.01
